Laboratory results as given in PubChem BioAssay (EPA / NIEHS).
Records with an inconclusive call do not appear. The source made the active and inactive calls. The calls were made as follows, unless noted: active = hit-call score of the fitted dose curve at least 0.9, where 1 is the maximum; inactive = score below 0.9.

Key:
[1] = read-out: Monocyte Chemoattractant Protein-1 (MCP1), CCL2 (gene 6347); assay: BSK_LPS_MCP1: BioMAP Diversity Plus: LPS Assay for Monocyte Chemoattractant Protein-1 (MCP1) Biomarker Activity (AID 2283081); conditions: primary human HUVEC with PBMC; actives raise or lower the signal;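 as to AC50: secreted MCP-1 protein quantified by ELISA in culture supernatant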
Outline: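 Human umbilical vein endothelial cells co-cultured with PBMC, LPS-stimulated; secreted MCP-1 measured by ELISA 24 h after compound addition. Bidirectional curve fitting against DMSO baseline; SRB total-protein staining in parallel cultures for cytotoxicity.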

[2] = BSK_LPS_PGE2: BioMAP Diversity Plus: LPS Assay for Prostaglandin E2 (PGE2) Biomarker Activity (AID 2283082); conditions: primary human HUVEC with PBMC; actives raise or lower the signal;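 as to AC50: secreted prostaglandin E2 measured by ELISA in LPS-stimulated co-culture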
Outline: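 Endpoint derived from bidirectional curve fitting versus DMSO of ELISA-measured PGE2 in LPS-stimulated human primary vascular co-culture (HUVEC with PBMC) harvested at 24 h.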

[3] = read-out: Macrophage colony-stimulating factor (MCSF), CSF1 (gene 1435); assay: BSK_LPS_MCSF: BioMAP Diversity Plus: LPS Assay for Macrophage colony-stimulating factor (MCSF) Biomarker Activity (AID 2283083); conditions: primary human HUVEC with PBMC; actives raise or lower the signal
Outline: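 HUVEC–PBMC co-culture, M-CSF measured by ELISA 24 h after chemical dosing. Fitted in both directions relative to DMSO as negative control; overt cytotoxicity assessed by SRB total-protein staining in parallel cultures.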

[4] = read-out: Tissue Factor, F3 (gene 2152); assay: BSK_LPS_TissueFactor: BioMAP Diversity Plus: LPS Assay for Tissue Factor Biomarker Activity (AID 2283084); conditions: primary human HUVEC with PBMC; actives raise or lower the signal
Outline: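 Human umbilical vein endothelial cells co-cultured with PBMC were dosed with compound. Cell-surface CD142 was measured by ELISA 24 h later. Activity was fitted bidirectionally against DMSO, with SRB total-protein staining in parallel cultures for cytotoxicity.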

[5] = read-out: Tumor necrosis factor (Homo sapiens) (UniProt P01375); assay: BSK_LPS_TNFa: BioMAP Diversity Plus: LPS Assay for Tumour Necrosis Factor alpha (TNFa) Biomarker Activity (AID 2283085); conditions: primary human HUVEC with PBMC; actives raise or lower the signal
Outline: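 Primary human vascular co-culture of HUVEC and PBMC; TNFa ELISA 24 h after treatment, analysed as increase or decrease relative to DMSO control.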

[6] = read-out: Vascular cell adhesion molecule 1 (VCAM1), VCAM1 (gene 7412); assay: BSK_LPS_VCAM1: BioMAP Diversity Plus: LPS Assay for Vascular cell adhesion molecule 1 (VCAM1) Biomarker Activity (AID 2283086); conditions: primary human HUVEC with PBMC; actives raise or lower the signal
Outline: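 Primary human vascular co-culture (umbilical vein endothelium plus PBMC) stimulated with LPS received chemical; 24 h later VCAM-1 was read by ELISA. Overt cytotoxicity was assessed by sulforhodamine B staining of parallel cultures at the same time point.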

[7] = read-out: CD38, CD38 (gene 952); assay: BSK_SAg_CD38: BioMAP Diversity Plus: SAg Assay for CD38 Biomarker Activity (AID 2283087); conditions: primary human HUVEC with PBMC; actives raise or lower the signal
Outline: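 Fluorescence ELISA of cell-surface CD38 served as the read-out, with either increase or decrease fitted against DMSO controls. Cells were a human umbilical vein endothelium plus PBMC co-culture under SEB/TSST-1 stimulation, measured 24 h after dosing.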

[8] = read-out: CD40, CD40 (gene 958); assay: BSK_SAg_CD40: BioMAP Diversity Plus: SAg Assay for CD40 Biomarker Activity (AID 2283088); conditions: primary human HUVEC with PBMC; actives raise or lower the signal
Outline: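 HUVEC plus PBMC co-culture, superantigen-activated, with CD40 read by ELISA 24 h after dosing. Curves fitted in both directions against DMSO. Overt cytotoxicity checked by parallel SRB total-protein staining.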

[9] = read-out: CD69, CD69 (gene 969); assay: BSK_SAg_CD69: BioMAP Diversity Plus: SAg Assay for CD69 Biomarker Activity (AID 2283089); conditions: primary human HUVEC with PBMC; actives raise or lower the signal;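 as to AC50: cell surface CD69 protein quantified by ELISA with fluorescence detection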
Outline: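 Values derive from bidirectional fitting relative to DMSO vehicle. Cells: umbilical vein endothelium plus peripheral blood mononuclear cells, treated 24 h before fluorescent ELISA for CD69.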

[10] = read-out: Monocyte Chemoattractant Protein-1 (MCP1), CCL2 (gene 6347); assay: BSK_SAg_MCP1: BioMAP Diversity Plus: SAg Assay for Monocyte Chemoattractant Protein-1 (MCP1) Biomarker Activity (AID 2283090); conditions: primary human HUVEC with PBMC; actives raise or lower the signal
Outline: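 MCP-1 levels in the endothelial–PBMC SAg co-culture were quantified by ELISA at 24 h post-dosing; both increases and decreases versus DMSO scored. Cytotoxicity monitored by SRB total protein in parallel cultures.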

[11] = read-out: E-selectin (Homo sapiens) (UniProt P16581); assay: BSK_SAg_Eselectin: BioMAP Diversity Plus: SAg Assay for Eselectin Biomarker Activity (AID 2283091); conditions: primary human HUVEC with PBMC; actives raise or lower the signal
Outline: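 Human umbilical vein endothelial cells co-cultured with peripheral blood mononuclear cells, SAg system. E-selectin is measured by ELISA 24 h after dosing and fitted bidirectionally against DMSO. Cytotoxicity is checked by SRB staining of parallel cultures.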

[12] = BSK_SAg_PBMCCytotoxicity: PBMC Cytotoxicity Assessment in the BioMAP Diversity Plus: SAg Assay (AID 2283093); conditions: primary human HUVEC with PBMC;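 also: PBMC viability measured as Alamar Blue reduction fluorescence at 546/580 nm; fitted both ways against DMSO so a hit may be loss or gain of signal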;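 as to AC50: PBMC superantigen activated with SEB plus TSST-1 one hour after compound addition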
Outline: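 HUVEC/PBMC co-culture; PBMC exposed to chemical 1 h before SEB and TSST-1 activation (20 ng/mL each), incubated 90 h, then Alamar Blue 6 h, fluorescence 546/580 nm. Bidirectional fit versus DMSO baseline.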

[13] = read-out: Interleukin-8 (IL8), CXCL8 (gene 3576); assay: BSK_SAg_IL8: BioMAP Diversity Plus: SAg Assay for Interleukin-8 (IL8) Biomarker Activity (AID 2283094); conditions: primary human HUVEC with PBMC; actives raise or lower the signal
Outline: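 In this co-culture of human umbilical vein endothelium with peripheral blood mononuclear cells, IL-8 is assayed by ELISA at 24 h. DMSO serves as baseline for bidirectional curve fitting.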

[14] = BSK_SAg_Proliferation: Cell Proliferation Assessment in the BioMAP Diversity Plus: SAg Assay (AID 2283095); conditions: primary human HUVEC with PBMC;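 also: relative cell number as total protein by SRB absorbance in sub-confluent culture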
Outline: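 Readout is SRB-stained protein (560 nm) in a primary human HUVEC and PBMC co-culture; sub-confluent cultures are read at 96 h. Activity is fitted bidirectionally using DMSO as baseline.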

[15] = BSK_SAg_SRB: Viability Assessment in the BioMAP Diversity Plus: SAg Assay (AID 2283096); conditions: primary human HUVEC with PBMC;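 also: cells read one day after compound addition; hits may be either gain or loss of signal compared with DMSO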
Outline: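 Human umbilical vein endothelial cells co-cultured with PBMC, read 24 h after compound dosing. Total protein measured by sulforhodamine B staining (0.1% SRB after 10% TCA fixation, absorbance 560 nm); bidirectional fit versus DMSO baseline.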

[16] = biological target: human CYP2A6, CYP2A6 (gene 1548) (UniProt P11509); assay: NVS_ADME_hCYP2A6: NovaScreen (NVS) CYP450-related Enzyme Activity (ADME) Assay for human CYP2A6 (AID 2283099; active = hit-call score of the fitted dose curve at least 0.9, where 1 is the maximum)
Outline: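 Recombinant human CYP2A6 expressed in insect cells, cell-free; fluorogenic substrate turnover read by fluorescence intensity 0.5 h after dosing. Primary screen 10 uM in duplicate, then concentration-response up to 20 uM; acetonitrile as negative control.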

[17] = biological target: human CYP1A1, CYP1A1 (gene 1543) (UniProt P04798); assay: NVS_ADME_hCYP1A1: NovaScreen (NVS) CYP450-related Enzyme Activity (ADME) Assay for human CYP1A1 (AID 2283100; active = hit-call score of the fitted dose curve at least 0.9, where 1 is the maximum)
Outline: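 Recombinant CYP1A1 with a fluorogenic substrate, cell-free, read 1 h after dosing; acetonitrile as negative control. Single-concentration screen at 10 uM in duplicate, then concentration-response up to 20 uM for chemicals meeting ~30% inhibition threshold.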

[18] = read-out: Monokine induced gamma interferon (MIG), CXCL9 (gene 4283); assay: BSK_SAg_MIG: BioMAP Diversity Plus: SAg Assay for Monokine induced gamma interferon (MIG) Biomarker Activity (AID 2283092); conditions: primary human HUVEC with PBMC; actives raise or lower the signal
Outline: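 Values reflect bidirectional fitting of ELISA-measured MIG against DMSO vehicle, taken 24 h after dosing of a co-culture of human umbilical vein endothelial cells and peripheral blood mononuclear cells.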

E-selectin (Homo sapiens), sequence (P16581 whole entry, looked up): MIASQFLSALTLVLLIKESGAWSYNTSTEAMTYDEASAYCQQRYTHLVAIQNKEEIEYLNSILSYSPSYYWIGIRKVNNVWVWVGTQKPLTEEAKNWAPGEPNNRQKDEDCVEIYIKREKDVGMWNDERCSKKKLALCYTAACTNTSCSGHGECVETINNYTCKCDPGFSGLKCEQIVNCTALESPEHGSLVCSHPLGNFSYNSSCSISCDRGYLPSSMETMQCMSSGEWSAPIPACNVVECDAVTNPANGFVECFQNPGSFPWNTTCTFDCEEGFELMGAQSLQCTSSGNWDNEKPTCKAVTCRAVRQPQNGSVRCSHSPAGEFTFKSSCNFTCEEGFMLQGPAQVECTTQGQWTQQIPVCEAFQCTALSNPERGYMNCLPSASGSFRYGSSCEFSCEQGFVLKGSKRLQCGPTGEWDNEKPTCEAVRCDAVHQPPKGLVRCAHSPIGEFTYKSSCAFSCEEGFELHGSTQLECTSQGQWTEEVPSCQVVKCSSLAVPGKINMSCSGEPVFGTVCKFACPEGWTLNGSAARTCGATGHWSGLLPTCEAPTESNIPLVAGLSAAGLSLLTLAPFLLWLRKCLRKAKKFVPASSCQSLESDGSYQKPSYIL
Tumor necrosis factor (Homo sapiens), sequence (P01375 whole entry, looked up): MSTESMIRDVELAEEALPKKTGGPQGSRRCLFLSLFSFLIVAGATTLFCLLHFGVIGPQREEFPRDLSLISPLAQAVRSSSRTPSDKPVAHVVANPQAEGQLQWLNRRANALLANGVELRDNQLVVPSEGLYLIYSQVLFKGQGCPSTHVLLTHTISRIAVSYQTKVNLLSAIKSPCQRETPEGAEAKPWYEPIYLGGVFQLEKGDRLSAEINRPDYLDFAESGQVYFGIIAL
human CYP2A6, CYP2A6 (gene 1548), sequence (P11509 whole entry, looked up): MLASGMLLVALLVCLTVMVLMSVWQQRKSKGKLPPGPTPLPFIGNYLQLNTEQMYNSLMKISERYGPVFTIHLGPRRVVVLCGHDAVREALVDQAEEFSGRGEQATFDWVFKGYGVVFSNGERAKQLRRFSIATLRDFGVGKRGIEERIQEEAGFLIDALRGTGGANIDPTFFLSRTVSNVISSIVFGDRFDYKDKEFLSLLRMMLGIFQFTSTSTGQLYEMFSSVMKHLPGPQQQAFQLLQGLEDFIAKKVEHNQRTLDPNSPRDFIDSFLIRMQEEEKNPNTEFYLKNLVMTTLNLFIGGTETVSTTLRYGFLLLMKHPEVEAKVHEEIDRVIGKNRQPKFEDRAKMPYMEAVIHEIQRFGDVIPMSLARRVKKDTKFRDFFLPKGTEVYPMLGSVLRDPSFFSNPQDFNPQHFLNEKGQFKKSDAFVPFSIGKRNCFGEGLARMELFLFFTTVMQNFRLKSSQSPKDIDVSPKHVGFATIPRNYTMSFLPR
human CYP1A1, CYP1A1 (gene 1543), sequence (P04798 whole entry, looked up): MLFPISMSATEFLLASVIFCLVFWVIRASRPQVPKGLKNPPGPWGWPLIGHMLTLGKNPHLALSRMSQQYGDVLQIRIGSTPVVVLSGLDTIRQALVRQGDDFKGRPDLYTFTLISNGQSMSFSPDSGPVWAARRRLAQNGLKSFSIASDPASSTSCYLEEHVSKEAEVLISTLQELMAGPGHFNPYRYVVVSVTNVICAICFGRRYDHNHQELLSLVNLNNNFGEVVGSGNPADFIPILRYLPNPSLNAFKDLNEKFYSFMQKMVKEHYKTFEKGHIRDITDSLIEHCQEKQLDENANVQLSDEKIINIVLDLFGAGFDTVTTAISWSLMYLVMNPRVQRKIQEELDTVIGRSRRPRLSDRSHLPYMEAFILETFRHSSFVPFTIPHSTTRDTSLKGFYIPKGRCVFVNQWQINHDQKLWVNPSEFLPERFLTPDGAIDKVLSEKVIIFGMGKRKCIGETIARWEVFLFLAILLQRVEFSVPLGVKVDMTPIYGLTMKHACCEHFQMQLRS

SMILES: CCN(CC)CCNc1ccc(CNC=O)c2sc3ccc(OC)cc3c(=O)c12
- AC50 [1]: 20 µM (active)
- AC50 [2]: 4.06 µM (active)
- AC50 [3]: 20 µM (active)
- AC50 [4]: 25.5 µM (active)
- AC50 [5]: 17.8 µM (active)
- AC50 [6]: 14.4 µM (active)
- AC50 [7]: 26.7 µM (active)
- AC50 [8]: 27 µM (active)
- AC50 [9]: 24.9 µM (active)
- AC50 [10]: 20 µM (active)
- AC50 [11]: 20 µM (active)
- AC50 [12]: 12.9 µM (active)
- AC50 [13]: 20 µM (active)
- AC50 [14]: 7.57 µM (active)
- AC50 [15]: 17.8 µM (active)
- outcome [16]: inactive
- AC50 [17]: 6.62 µM (active)

SMILES: CCCCCCCCCCCCCC[N+](C)(C)C
- AC50 [1]: 5.01 µM (active)
- outcome [2]: inactive
- AC50 [3]: 5.39 µM (active)
- AC50 [4]: 5.28 µM (active)
- AC50 [5]: 11 µM (active)
- AC50 [6]: 5.64 µM (active)
- AC50 [7]: 3.24 µM (active)
- AC50 [8]: 2.15 µM (active)
- AC50 [9]: 2.53 µM (active)
- AC50 [10]: 3.66 µM (active)
- AC50 [11]: 3.2 µM (active)
- AC50 [12]: 4.69 µM (active)
- AC50 [13]: 3.2 µM (active)
- AC50 [14]: 0.539 µM (active)
- AC50 [15]: 3.15 µM (active)

SMILES: CC(C)(C)c1cc(C(C)(C)C)c(O)c(C(C)(C)C)c1
- outcome [1]: inactive
- outcome [2]: inactive
- outcome [3]: inactive
- AC50 [4]: 20 µM (active)
- outcome [5]: inactive
- outcome [6]: inactive
- outcome [7]: inactive
- outcome [8]: inactive
- outcome [9]: inactive
- outcome [10]: inactive
- outcome [11]: inactive
- outcome [12]: inactive
- outcome [13]: inactive
- outcome [14]: inactive
- outcome [15]: inactive

SMILES: CC(C)(C)CC(C)(C)c1ccc(O)c(-n2nc3ccccc3n2)c1
- outcome [1]: inactive
- outcome [2]: inactive
- outcome [3]: inactive
- outcome [4]: inactive
- outcome [5]: inactive
- outcome [6]: inactive
- outcome [7]: inactive
- outcome [8]: inactive
- outcome [9]: inactive
- outcome [10]: inactive
- outcome [11]: inactive
- outcome [12]: inactive
- outcome [13]: inactive
- outcome [14]: inactive
- outcome [15]: inactive

SMILES: CCC(=C(c1ccc(O)cc1)c1ccc(OCCN(C)C)cc1)c1ccccc1
- AC50 [1]: 9.72 µM (active)
- AC50 [2]: 19.8 µM (active)
- AC50 [3]: 7.5 µM (active)
- AC50 [4]: 13 µM (active)
- AC50 [5]: 13.6 µM (active)
- AC50 [6]: 12.6 µM (active)
- AC50 [7]: 8.38 µM (active)
- AC50 [8]: 11.1 µM (active)
- AC50 [9]: 9.48 µM (active)
- AC50 [10]: 11.1 µM (active)
- AC50 [11]: 18.7 µM (active)
- AC50 [12]: 7.32 µM (active)
- AC50 [13]: 10.2 µM (active)
- AC50 [14]: 5.91 µM (active)
- AC50 [15]: 8.31 µM (active)

SMILES: CN1CCN(c2ccccc2/C=C2\SCCN(c3ccc(Cl)c(Cl)c3)C2=O)CC1
- AC50 [1]: 12.1 µM (active)
- outcome [2]: inactive
- outcome [3]: inactive
- outcome [4]: inactive
- AC50 [5]: 20 µM (active)
- AC50 [6]: 13 µM (active)
- AC50 [7]: 24.1 µM (active)
- AC50 [8]: 20 µM (active)
- AC50 [9]: 20 µM (active)
- AC50 [10]: 23 µM (active)
- outcome [11]: inactive
- AC50 [12]: 14.4 µM (active)
- AC50 [13]: 20 µM (active)
- AC50 [14]: 6.38 µM (active)
- AC50 [15]: 5.22 µM (active)

SMILES: CCCCCCCCCCCCN1CCCC1=O
- AC50 [1]: 32.9 µM (active)
- outcome [2]: inactive
- AC50 [3]: 32.6 µM (active)
- outcome [4]: inactive
- outcome [5]: inactive
- AC50 [6]: 34.1 µM (active)
- AC50 [7]: 31.3 µM (active)
- AC50 [8]: 30.9 µM (active)
- AC50 [9]: 29.9 µM (active)
- AC50 [10]: 29.6 µM (active)
- AC50 [11]: 30.3 µM (active)
- AC50 [18]: 36.8 µM (active)
- AC50 [12]: 33 µM (active)
- AC50 [13]: 20 µM (active)
- AC50 [14]: 36.3 µM (active)
- AC50 [15]: 30.9 µM (active)
